Laboratory results reported in PubChem BioAssay (NCATS).
Inconclusive results are not listed. A call without a number means that no potency is given here. Calls of active or inactive are those of the source. Calls follow the shape of the dose curve; as a rule, active = well fitted inhibition curve with a large enough effect; inconclusive = small, poorly fitted or top-dose-only effect; inactive = flat fitted curve, though single readings scatter.

How the values were obtained:
Test in all cases: qHTS profiling for inhibitors of Plasmodium falciparum proliferation (AID 504749); also: nearly all actives have a fitted effect of over 60% in size
Conditions in all cases: P. falciparum in erythrocytes, SYBR Green DNA, 72 h; series mostly up to 28.7 µM
3D7 = system: 3D7
Summary of the method: (§1)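 In a 72 h erythrocytic culture (37 C, humidified, 5% CO2) at 2.5% hematocrit and 0.3% starting parasitemia, compounds were tested; SYBR Green I in detergent lysis buffer stained parasite DNA overnight.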

AA1029 = system: AA1029
Summary of the method: as §1

ATS95 = system: ATS95
Summary of the method: as §1

CP217 = system: CP217
Summary of the method: as §1

CP238 = system: CP238
Summary of the method: as §1

CP252 = system: CP252
Summary of the method: as §1

CP262 = system: CP262
Summary of the method: as §1

CP265 = system: CP265
Summary of the method: as §1

DIV30 = system: DIV30
Summary of the method: as §1

ECU = system: ECU
Summary of the method: as §1

FAB9 = system: FAB9
Summary of the method: as §1

GB4 = system: GB4
Summary of the method: as §1

JCK = system: JCK
Summary of the method: as §1

N140 = system: N140
Summary of the method: as §1

P93_24 = system: P93_24
Summary of the method: as §1

P94_40 = system: P94_40
Summary of the method: as §1

PAD = system: PAD
Summary of the method: as §1

PC26 = system: PC26
Summary of the method: as §1

PC49 = system: PC49
Summary of the method: as §1

SC27B = system: SC27B
Summary of the method: as §1
Potency is read from the fitted curve at half-maximal effect.

Row | Compound | Potency (3D7) | Potency (AA1029) | Potency (ATS95) | Potency (CP217) | Potency (CP238) | Potency (CP252) | Potency (CP262) | Potency (CP265) | Potency (DIV30) | Potency (ECU) | Potency (FAB9) | Potency (GB4) | Potency (JCK) | Potency (N140) | Potency (P93_24) | Potency (P94_40) | Potency (PAD) | Potency (PC26) | Potency (PC49) | Potency (SC27B)
1 | CO/N=C(\C(=O)N[C@@H]1C(=O)N2C(C(=O)[O-])=C(C[N+]3(C)CCCC3)CS[C@@H]12)c1csc(N)n1 | inactive | inactive | inactive | inactive | inactive | inactive | inactive | inactive | inactive | inactive | inactive | inactive | inactive | inactive | inactive | inactive | inactive | inactive | inactive | inactive
2 | C[C@H]1C[C@@H]2[C@H]3CCC4=CC(=O)C=C[C@@]4(C)[C@@]3(Cl)[C@@H](O)C[C@]2(C)[C@]1(OC(=O)c1ccco1)C(=O)CCl | 3.98 µM (active) | 3.16 µM (active) | 3.16 µM (active) | 3.98 µM (active) | 3.55 µM (active) | inactive |  | 3.55 µM (active) | 6.42 µM (active) |  |  | 6.42 µM (active) |  | 3.55 µM (active) |  | 3.55 µM (active) | 3.98 µM (active) | 6.42 µM (active) |  | 
3 | C[C@@H]1C[C@H]2[C@H]3C[C@@H](F)C4=CC(=O)C=C[C@]4(C)[C@@]3(Cl)[C@@H](O)C[C@@]2(C)[C@@H]1C(=O)COC(=O)C(C)(C)C | 12.6 µM (active) | inactive | inactive | inactive | inactive | inactive | inactive | inactive | inactive | inactive | inactive | inactive | inactive | inactive | inactive | inactive | inactive | inactive | inactive | inactive
4 | C=C(NC(=O)C(=C)NC(=O)c1csc(C2=N[C@@H]3c4csc(n4)[C@@H]4NC(=O)c5csc(n5)[C@@H]([C@](C)(O)[C@H](C)O)NC(=O)[C@@H]5CSC(=N5)/C(=C/C)NC(=O)[C@@H]([C@H](C)O)NC(=O)c5csc(n5)[C@]3(CC2)NC(=O)[C@@H](C)NC(=O)C(=C)NC(=O)[C@@H](C)NC(=O)[C@@H]([C@@H](C)CC)N[C@H]2C=Cc3c([C@H](C)O)cc(nc3[C@@H]2O)C(=O)O[C@H]4C)n1)C(N)=O |  |  |  |  |  |  | inactive |  |  | inactive | inactive |  | inactive |  | 1.78 µM (active) |  |  |  | inactive | inactive
